Consider 40 molecules from PubChem BioAssay (NCI).

The panel holds about 83,000 compounds, 20% with a hit somewhere; the sample as a whole holds those more often.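 Single-dose data. Exposure time 48 hours. Values below 10 considered active.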 A number with no mark means an inactive call. Active and inactive are the calls of the source.

The test system of this experiment is HL-60(TB) leukemia. Put plainly: NCI-60 one-dose screen, 48 h (100 = growth as untreated, 0 = no growth, -100 = all killed). Conditions: 10 µM unless noted.
Take `C(=C(\C1=NCCN1)n1cnc2ccccc21)/c1cccc2ccccc12`: the growth is 71.6%. Under `COc1cc(-c2nc3ccc(-c4nnc(SCC(=O)Nc5ccc(C(=O)/C=C/c6ccc(Cl)cc6)cc5)o4)cc3[nH]2)cc(OC)c1OC` stands 92.5%; under `O=C(Nc1nc2ccc([N+](=O)[O-])cc2s1)Nc1ccccc1Cl`, 28.7%. As to `O=C(CSc1nc2ccccc2c(=O)n1-c1ccccc1)Nc1cccc(C(=O)/C=C/c2ccccc2Cl)c1`, the growth is 108%. With `COc1ccc(S(=O)(=O)NCCCNc2nccc(-n3cnc4ccccc43)n2)cc1`, the growth was 110%. Under `C=CCSC1=NC2C(N(CC)C(=O)N2CC)N1/N=C/C=C/c1ccccc1OC` (stereo not given) stands 45.6%; under `COc1ccc(N2C(=O)c3cc(OC)c(OC)cc3NC2SCc2ccccc2)cc1` (stereo not given), 110%; under `CCOC(=O)c1c(NCC(=O)Nc2cccc(Cl)c2)sc2c1CCCC2`, 90.8%. As for `Cc1ccc2c(n1)C(=O)C(Cl)=C(Nc1ccc(C(=O)OC(C)(C)C)cc1)C2=O`, the growth is 4.87% [9.25 µM] (active). Next, `COc1ccc2c(c1)c(CC(=O)[Se]CC(=O)O)c(C)n2C(=O)c1ccc(Cl)cc1`: 53.7%; `O=C1/C(=C/C=C/c2ccco2)SC(=S)N1c1ccccc1`: 51.8%; `COc1cccc(N2CCN(c3ncnc4c3[nH]c3ccc(F)cc34)C[C@@H]2C)c1`: -38.8% (active). On to `C#CCOc1ccccc1/C=N/Nc1nc(-c2ccc(Cl)cc2)cs1`, for which the growth is 90.8%. Take `CNC(=O)c1cc(Oc2ccc3c(c2)sc2nc(-c4ccc(N(C)C)cc4)cn23)ccn1`: the growth is 5.28% (active).

As to `Cc1cc(C)c(N2C(=O)CC(Nc3ccc(Cl)cc3Cl)C2=O)c(C)c1` (stereo not given), the growth is 100%. Next, `Nc1cc(C(=O)N/N=C\c2ccc(OC(F)F)c(OC3CCCC3)c2)nn1CC(O)c1ccccc1` (stereo not given): 91.3%; `Oc1ccc(CSc2nnc(-c3ccc(Oc4ccccc4)cc3)n2-c2ccccc2)c2cccnc12`: 10.1%; `C#Cc1nc(C(=O)NCCC(=O)Nc2ccc(NC(=O)c3ccc(/C=C/C(=O)c4nccn4C)cc3)cc2)cs1`: 12.2%.

As to `COc1ccc([C@@H]2c3[nH]c4ccccc4c3CC3C(=O)N(C4CCN(Cc5c(F)cccc5F)CC4)CC(=O)N32)c(OC)c1` (stereo not given in full), the growth is 39.6% [5.26 µM]. Next, `C[C@@H]1C[C@H]2C(=O)O[C@@H](C)C(NC(=O)[C@H](Cc3cc(F)cc(F)c3)NC(=O)Nc3ccc(Cl)cc3F)C(=O)N3CCC[C@H]3C(=O)N3CCCC[C@H]3C(=O)N[C@@H](CO)C(=O)N2C1` (stereo not given in full): 13.5%; `CCOC(=O)c1cccc(NC2=C(Cl)C(=O)C(C)=C(C)C2=O)c1`: 31.2%.

Consider `O=C(CCCCCCNC(=O)C(O)(O)C(F)(F)F)Nc1ccc(Br)cc1`, for which the growth is 10.4%. Regarding `C=C(C)[C@@H]1CC[C@]2(COCCCNCCCN)CC[C@]3(C)[C@H](CC[C@@H]4[C@@]5(C)CC[C@H](O)C(C)(C)[C@@H]5CC[C@]43C)[C@@H]12`, the growth was -28.1% (active). Regarding `CS(=O)(=O)c1ccc(-c2nc3ccccn3c2-c2nc3ccc([N+](=O)[O-])cc3[nH]2)cc1`, the growth is 95.7%. Next, `Cc1c(NC(=O)CSc2nc3sc4c(c3c(=O)n2-c2ccc(Cl)cc2)CCCC4)c(=O)n(-c2ccccc2)n1C`: 80%. Take `COc1ccc(-c2nc3ccc(-c4nnc(SCC(=O)Nc5ccc(C(C)=O)cc5)o4)cc3[nH]2)cc1`: the growth was 83.4%. Next, `O=c1c2ccccc2nc(COc2ccccc2)n1NS(=O)(=O)c1ccc(Cl)cc1`: 75.7%. As for `CCCCCc1ccc(S(=O)(=O)Nc2cccc(-c3csc(NCCN4CCN(C)CC4)n3)c2)cc1`, the growth was 0.22% (active). In the case of `CC(C)(C)CC(C)(C)n1nnnc1C(Nc1ccccc1)c1cc2cccc3ccc4cccc1c4c32` (stereo not given), the growth is 101%. Next, `COc1ccc([C@H]2c3[nH]c4ccccc4c3C[C@H]3C(=O)N(C4CCN(Cc5c(Cl)cccc5Cl)CC4)CC(=O)N23)c(OC)c1`: 97%. Next, `CC1=CC(=O)C2=C(C)CC(OC(=O)CCc3ccccc3)[C@@H]3[C@H](OC(=O)[C@@H]3C)[C@@H]12` (stereo not given in full): 87.9%; `Fc1ccc(-c2nc(C(Cl)Cl)nc3cc(-c4ccccc4)nn23)cc1`: -8.76% (active).

For the molecule `NC(=O)C(=Cc1ccc(Cl)cc1)C(N)=O`, the growth is 26.6%. Under `COc1ccc(-c2c(C(N)=O)c(N)n(Cc3nc4ccccc4[nH]3)c(=O)c2C#N)c(OC)c1` stands 106%; under `CCCCCCNC(=O)Oc1ccc(/C(=C(/C)c2ccc(OC)cc2)c2ccc(OCCN3CCCC3)cc2)cc1`, 50.7%. Next, `COc1ccc(C(=O)/C=C/c2ccc(OCc3ccc(Cl)cc3)c(OC)c2)cc1OC`: 4.56% (active); `Cc1ccc(Nc2nc(SC(C)C)nc(-c3ccccc3)c2C#N)cc1`: 118%; `COc1ccc(-c2nc(C#N)c(N3CCC(S(=O)(=O)N4CCOCC4)CC3)o2)cc1`: 117%. Next, `Cc1cccc(/C=C/c2nn3c(-c4ccco4)nnc3s2)c1`: 86.2%; `COc1ccc2c(c1)c(-c1nn3cc(-c4ccncc4)nc3s1)cn2C`: -25.5% (active).
